Reference: ChEMBL document CHEMBL1961873, “Compounds: GSK PKIS; Assays: Nanosyn kinase panel” (2012)

Tests used:
[1] = target: Sphingosine kinase 1 (Homo sapiens) (UniProt Q9NYA1); settings: at 1 µM;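 note: mean SPHK1 inhibition value reported from the GSK PKIS kinase panel screen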
[2] = target: T1, Sphingosine kinase 2 (Homo sapiens) (UniProt Q9NRA0); settings: at 0.1 µM
T1 sequence (whole entry): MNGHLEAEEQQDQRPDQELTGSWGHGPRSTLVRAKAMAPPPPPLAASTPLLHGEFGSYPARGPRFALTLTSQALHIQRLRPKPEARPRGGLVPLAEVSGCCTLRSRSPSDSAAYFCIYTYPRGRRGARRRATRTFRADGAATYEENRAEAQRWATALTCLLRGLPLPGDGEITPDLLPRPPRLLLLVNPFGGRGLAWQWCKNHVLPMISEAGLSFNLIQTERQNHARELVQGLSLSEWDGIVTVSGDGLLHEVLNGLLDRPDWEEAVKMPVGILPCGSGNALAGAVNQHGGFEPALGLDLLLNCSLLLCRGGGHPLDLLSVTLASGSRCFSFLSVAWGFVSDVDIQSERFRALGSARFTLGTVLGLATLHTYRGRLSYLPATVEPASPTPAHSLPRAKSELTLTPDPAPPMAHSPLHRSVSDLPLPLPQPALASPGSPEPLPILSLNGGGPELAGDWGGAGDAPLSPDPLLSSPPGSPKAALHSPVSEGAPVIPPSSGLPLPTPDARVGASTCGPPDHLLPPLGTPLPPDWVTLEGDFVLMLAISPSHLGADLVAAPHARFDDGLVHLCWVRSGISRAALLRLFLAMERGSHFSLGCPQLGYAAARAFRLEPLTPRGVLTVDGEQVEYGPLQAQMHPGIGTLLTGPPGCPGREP

[3] = target: T1, Sphingosine kinase 2 (Homo sapiens); settings: at 1 µM
[4] = target: Casein kinase II subunit alpha (Homo sapiens) (UniProt P68400); settings: at 0.1 µM
Chain of Casein kinase II subunit alpha (Homo sapiens) (P68400 whole entry, looked up): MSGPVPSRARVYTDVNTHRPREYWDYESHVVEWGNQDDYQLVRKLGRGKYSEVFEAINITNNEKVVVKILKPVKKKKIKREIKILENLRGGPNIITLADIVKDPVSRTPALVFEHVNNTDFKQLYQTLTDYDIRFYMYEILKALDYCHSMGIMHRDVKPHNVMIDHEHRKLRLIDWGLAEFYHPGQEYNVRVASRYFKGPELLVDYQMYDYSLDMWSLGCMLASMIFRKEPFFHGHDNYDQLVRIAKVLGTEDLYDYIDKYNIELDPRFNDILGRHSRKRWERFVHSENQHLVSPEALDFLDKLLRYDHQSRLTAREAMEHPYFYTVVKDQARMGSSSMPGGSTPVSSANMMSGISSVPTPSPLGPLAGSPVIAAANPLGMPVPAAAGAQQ

[5] = target: Casein kinase II subunit alpha (Homo sapiens) (UniProt P68400); settings: at 1 µM
[6] = target: T2, Inhibitor of nuclear factor kappa-B kinase subunit alpha (Homo sapiens) (UniProt O15111); settings: at 0.1 µM
T2 sequence (whole entry): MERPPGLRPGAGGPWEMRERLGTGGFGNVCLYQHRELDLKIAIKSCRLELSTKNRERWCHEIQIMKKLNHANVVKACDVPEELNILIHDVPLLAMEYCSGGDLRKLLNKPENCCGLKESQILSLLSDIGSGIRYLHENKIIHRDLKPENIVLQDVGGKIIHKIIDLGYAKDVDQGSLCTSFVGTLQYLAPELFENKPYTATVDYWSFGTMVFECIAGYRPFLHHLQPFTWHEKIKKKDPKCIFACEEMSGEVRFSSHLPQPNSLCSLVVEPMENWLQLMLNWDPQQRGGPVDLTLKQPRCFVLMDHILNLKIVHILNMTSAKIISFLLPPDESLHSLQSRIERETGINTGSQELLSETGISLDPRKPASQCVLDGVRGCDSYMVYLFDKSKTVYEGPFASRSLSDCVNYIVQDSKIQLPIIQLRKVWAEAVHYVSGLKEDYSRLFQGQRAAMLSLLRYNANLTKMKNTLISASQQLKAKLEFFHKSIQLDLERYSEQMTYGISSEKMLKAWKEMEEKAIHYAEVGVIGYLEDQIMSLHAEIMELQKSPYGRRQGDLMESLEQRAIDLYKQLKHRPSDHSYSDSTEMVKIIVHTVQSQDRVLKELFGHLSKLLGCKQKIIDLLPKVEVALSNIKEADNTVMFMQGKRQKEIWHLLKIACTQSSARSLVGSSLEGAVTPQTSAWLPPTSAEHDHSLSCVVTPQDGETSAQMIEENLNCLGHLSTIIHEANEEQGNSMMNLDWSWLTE

[7] = target: T2, Inhibitor of nuclear factor kappa-B kinase subunit alpha (Homo sapiens); settings: at 1 µM
[8] = target: T3, Inhibitor of nuclear factor kappa-B kinase subunit beta (Homo sapiens) (UniProt O14920); settings: at 0.1 µM
T3 sequence (whole entry): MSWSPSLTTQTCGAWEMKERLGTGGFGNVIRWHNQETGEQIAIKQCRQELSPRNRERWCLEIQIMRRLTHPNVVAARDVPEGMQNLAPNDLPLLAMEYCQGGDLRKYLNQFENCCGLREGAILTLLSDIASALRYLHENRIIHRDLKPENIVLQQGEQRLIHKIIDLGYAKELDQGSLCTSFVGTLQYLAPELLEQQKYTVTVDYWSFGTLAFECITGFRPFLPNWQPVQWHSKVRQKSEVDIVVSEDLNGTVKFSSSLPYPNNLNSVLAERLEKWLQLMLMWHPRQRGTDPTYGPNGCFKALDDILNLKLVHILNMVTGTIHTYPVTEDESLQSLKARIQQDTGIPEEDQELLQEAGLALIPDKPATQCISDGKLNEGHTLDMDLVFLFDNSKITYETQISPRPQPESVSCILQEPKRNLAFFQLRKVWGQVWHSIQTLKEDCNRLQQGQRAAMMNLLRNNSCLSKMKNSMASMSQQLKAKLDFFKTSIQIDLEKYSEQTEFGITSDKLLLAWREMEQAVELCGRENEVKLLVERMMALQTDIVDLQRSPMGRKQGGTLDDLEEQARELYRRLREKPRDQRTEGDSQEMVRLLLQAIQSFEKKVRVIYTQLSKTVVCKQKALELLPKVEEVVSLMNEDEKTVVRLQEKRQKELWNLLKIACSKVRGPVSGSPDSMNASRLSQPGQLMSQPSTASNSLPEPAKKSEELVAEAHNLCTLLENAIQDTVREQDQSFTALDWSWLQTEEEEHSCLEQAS

[9] = target: T3, Inhibitor of nuclear factor kappa-B kinase subunit beta (Homo sapiens); settings: at 1 µM
[10] = target: T4, Inhibitor of nuclear factor kappa-B kinase subunit epsilon (Homo sapiens) (UniProt Q14164); settings: at 0.1 µM;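 note: mean inhibition of IKKε reported, from the GSK PKIS dataset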
T4 sequence (whole entry): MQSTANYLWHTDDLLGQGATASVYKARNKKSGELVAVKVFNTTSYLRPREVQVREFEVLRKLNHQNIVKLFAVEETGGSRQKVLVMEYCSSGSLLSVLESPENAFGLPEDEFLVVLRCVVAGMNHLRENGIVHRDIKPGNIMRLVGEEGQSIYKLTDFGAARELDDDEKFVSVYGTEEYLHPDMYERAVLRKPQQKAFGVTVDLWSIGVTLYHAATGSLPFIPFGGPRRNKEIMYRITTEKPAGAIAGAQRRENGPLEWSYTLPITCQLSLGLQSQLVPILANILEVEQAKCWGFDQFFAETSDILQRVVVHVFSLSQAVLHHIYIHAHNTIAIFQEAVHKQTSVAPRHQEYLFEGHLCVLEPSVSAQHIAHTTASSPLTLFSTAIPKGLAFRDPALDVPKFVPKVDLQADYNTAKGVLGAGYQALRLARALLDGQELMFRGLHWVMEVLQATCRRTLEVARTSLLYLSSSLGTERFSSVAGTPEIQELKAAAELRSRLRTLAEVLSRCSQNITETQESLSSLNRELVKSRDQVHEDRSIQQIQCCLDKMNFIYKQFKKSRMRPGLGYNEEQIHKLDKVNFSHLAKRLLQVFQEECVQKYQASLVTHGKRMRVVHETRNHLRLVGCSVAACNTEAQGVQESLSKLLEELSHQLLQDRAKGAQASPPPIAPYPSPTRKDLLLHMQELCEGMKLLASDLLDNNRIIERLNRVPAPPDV

Chain of Sphingosine kinase 1 (Homo sapiens) (Q9NYA1 whole entry): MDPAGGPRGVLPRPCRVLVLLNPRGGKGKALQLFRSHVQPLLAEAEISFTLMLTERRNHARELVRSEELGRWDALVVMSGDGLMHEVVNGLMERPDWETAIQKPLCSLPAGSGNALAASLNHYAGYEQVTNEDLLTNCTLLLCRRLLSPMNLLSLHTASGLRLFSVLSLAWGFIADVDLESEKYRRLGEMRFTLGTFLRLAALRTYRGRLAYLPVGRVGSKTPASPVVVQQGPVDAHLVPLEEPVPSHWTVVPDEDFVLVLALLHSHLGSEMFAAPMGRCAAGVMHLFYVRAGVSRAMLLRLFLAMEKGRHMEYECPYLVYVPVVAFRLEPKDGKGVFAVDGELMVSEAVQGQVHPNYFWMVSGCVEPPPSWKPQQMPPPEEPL

CC(C)c1ccc(Nc2nccc(-c3cnn4ncccc34)n2)cc1
inhibition [1]: 7.28%
inhibition [2]: 0.26%
inhibition [3]: -0.48%
inhibition [4]: 10.7%
inhibition [5]: 43.4%
inhibition [6]: 18.7%
inhibition [7]: 64.1%
inhibition [8]: 7.7%
inhibition [9]: 23%
inhibition [10]: 4.12%

Oc1cccc(-c2nc(-c3ccccc3)[nH]c2-c2ccncc2)c1
inhibition [1]: -1.58%
inhibition [2]: 0.02%
inhibition [3]: -1.65%
inhibition [4]: 3.96%
inhibition [5]: 9.51%
inhibition [6]: 2.95%
inhibition [7]: 5.47%
inhibition [8]: 5.25%
inhibition [9]: 3.12%
inhibition [10]: 5.43%

Cc1ccc2c(-c3ccnc(Nc4ccc5c(c4)OCCO5)n3)c(-c3ccc(C(F)(F)F)cc3)nn2n1
inhibition [1]: -4.65%
inhibition [2]: -0.54%
inhibition [3]: 1.85%
inhibition [4]: 9.31%
inhibition [5]: 1.49%
inhibition [6]: 0.44%
inhibition [7]: 0.46%
inhibition [8]: -1.92%
inhibition [9]: -5.04%
inhibition [10]: 4.65%

Cc1ccc2c(c1)/C(=N/Nc1ccc(S(N)(=O)=O)cc1)C(=O)N2
inhibition [1]: 0.07%
inhibition [2]: 0.19%
inhibition [3]: 0.62%
inhibition [4]: -2.8%
inhibition [5]: -4.47%
inhibition [6]: 8.72%
inhibition [7]: 4.99%
inhibition [8]: 1.92%
inhibition [9]: 1.12%
inhibition [10]: -5.56%

c1ccc(Cc2nc3ccc(Nc4ncnc5ccccc45)cc3[nH]2)cc1
inhibition [1]: -0.48%
inhibition [2]: 0.11%
inhibition [3]: -0.64%
inhibition [4]: 3.02%
inhibition [5]: 9.95%
inhibition [6]: -0.9%
inhibition [7]: 6.86%
inhibition [8]: 5.53%
inhibition [9]: 8.45%
inhibition [10]: 5.38%

CN(C)CCCn1c(-c2nonc2N)nc2cnccc21
inhibition [1]: -0.88%
inhibition [2]: 0.92%
inhibition [3]: 0.09%
inhibition [4]: 1.4%
inhibition [5]: -1.56%
inhibition [6]: 5.57%
inhibition [7]: 4.33%
inhibition [8]: 6.47%
inhibition [9]: 4.26%
inhibition [10]: 4.73%

NS(=O)(=O)c1ccc(Nc2cc(-c3cccc(O)c3)n[nH]2)cc1
inhibition [1]: -2.64%
inhibition [2]: 0.05%
inhibition [3]: -0.8%
inhibition [4]: 2.68%
inhibition [5]: 3.26%
inhibition [6]: 2.32%
inhibition [7]: 2.31%
inhibition [8]: 4.33%
inhibition [9]: 5.24%
inhibition [10]: 6.1%

COc1cccc(-n2ncc3c(N/N=C/c4ccc(C)cc4)ncnc32)c1
inhibition [1]: 1.5%
inhibition [2]: 0.29%
inhibition [3]: -0.22%
inhibition [4]: -0.43%
inhibition [5]: 23.1%
inhibition [6]: 12%
inhibition [7]: 9.99%
inhibition [8]: 6.84%
inhibition [9]: 9.36%
inhibition [10]: 5.66%

NS(=O)(=O)c1cccc(-c2cc3ccncc3cc2OCc2ccccc2)c1
inhibition [1]: 0.02%
inhibition [2]: -1.2%
inhibition [3]: 0.96%
inhibition [4]: 1.61%
inhibition [5]: -1.22%
inhibition [6]: 8.21%
inhibition [7]: 10.9%
inhibition [8]: 7.94%
inhibition [9]: 10.7%
inhibition [10]: 4.52%

Nc1nccc(-c2c(-c3ccc(F)cc3)nn3cc(C(F)(F)F)ccc23)n1
inhibition [1]: 11.1%
inhibition [2]: -0.68%
inhibition [3]: 0%
inhibition [4]: 15.6%
inhibition [5]: 2.55%
inhibition [6]: -2.07%
inhibition [7]: -2.01%
inhibition [8]: 1.03%
inhibition [9]: 0.86%
inhibition [10]: 1.65%

Cc1cc(-c2ccccn2)cc(C)c1/C=C/c1cncc(-c2nn[nH]n2)c1
inhibition [1]: 0.83%
inhibition [2]: 0%
inhibition [3]: 0%
inhibition [4]: 7.89%
inhibition [5]: 6.35%
inhibition [6]: 5.76%
inhibition [7]: 7.54%
inhibition [8]: 4.37%
inhibition [9]: 6.71%
inhibition [10]: 7.41%

CCn1c(-c2nonc2N)nc2ccc(F)cc21
inhibition [1]: 0.48%
inhibition [2]: 3.46%
inhibition [3]: -5.33%
inhibition [4]: 4.71%
inhibition [5]: 8.79%
inhibition [6]: 4%
inhibition [7]: 6.96%
inhibition [8]: 7.24%
inhibition [9]: 8.68%
inhibition [10]: 8.59%

O=C1Nc2ccc(-c3cccnc3)cc2C1=Cc1cc(Br)c(O)c(Br)c1
inhibition [1]: -0.37%
inhibition [2]: 0.41%
inhibition [3]: -1.79%
inhibition [4]: 4.96%
inhibition [5]: 14.5%
inhibition [6]: 5.26%
inhibition [7]: 7.66%
inhibition [8]: 4.92%
inhibition [9]: 2.14%
inhibition [10]: 3.51%

COc1cc2ncnc(Nc3ccc(C)c(O)c3)c2cc1OC
inhibition [1]: -3.1%
inhibition [2]: -0.83%
inhibition [3]: 0.12%
inhibition [4]: 2.65%
inhibition [5]: 6.37%
inhibition [6]: 7.19%
inhibition [7]: 11.6%
inhibition [8]: 6.42%
inhibition [9]: 6.01%
inhibition [10]: 5.22%

CN(C)C(=O)O[C@H]1CN[C@H](C#Cc2cc3ncnc(Nc4ccc(OCc5cccc(F)c5)c(Cl)c4)c3s2)C1
inhibition [1]: -2.15%
inhibition [2]: -0.26%
inhibition [3]: 0.69%
inhibition [4]: 0.63%
inhibition [5]: 0.63%
inhibition [6]: 1.66%
inhibition [7]: 2.62%
inhibition [8]: 3.17%
inhibition [9]: -7.42%
inhibition [10]: 1.55%

O=S(=O)(CCOCc1ccc(-c2ccc3ncnc(Nc4ccc(OCc5cccc(F)c5)c(Cl)c4)c3c2)o1)c1ccccc1
inhibition [1]: 1.2%
inhibition [2]: 0.14%
inhibition [3]: 14.2%
inhibition [4]: 1.35%
inhibition [5]: 4.52%
inhibition [6]: 1.54%
inhibition [7]: 4.26%
inhibition [8]: -0.1%
inhibition [9]: 0.7%
inhibition [10]: 1.59%

C[C@@H](Oc1cc(-n2cnc3ccc(OCC4CCN(C)CC4)cc32)sc1C(N)=O)c1ccccc1C(F)(F)F
inhibition [1]: 1.96%
inhibition [2]: -2.47%
inhibition [3]: -0.08%
inhibition [4]: 6.68%
inhibition [5]: 7.31%
inhibition [6]: -3.27%
inhibition [7]: -3.79%
inhibition [8]: -5.4%
inhibition [9]: -3.39%
inhibition [10]: -3.26%

COC(=O)c1ccc2c(c1)C(=Cc1cc(Br)c(O)c(Br)c1)C(=O)N2
inhibition [1]: -3.43%
inhibition [2]: -0.52%
inhibition [3]: -0.45%
inhibition [4]: 14.7%
inhibition [5]: 47%
inhibition [6]: 5.93%
inhibition [7]: 3%
inhibition [8]: 6.94%
inhibition [9]: 8.75%
inhibition [10]: 7.2%

Cc1ccc2c(-c3ccnc(Nc4cccc(C(F)(F)F)c4)n3)c(-c3ccccc3)nn2n1
inhibition [1]: -0.04%
inhibition [2]: 0%
inhibition [3]: 0%
inhibition [4]: 1.2%
inhibition [5]: 3.98%
inhibition [6]: 1.79%
inhibition [7]: 5.16%
inhibition [8]: 4.63%
inhibition [9]: 8.3%
inhibition [10]: 7.46%
